Unmarked numbers belong to inactive results. Active and inactive are the calls of the source. The limit is not given here; nearly all actives have IC50 up to about 87 µM.
assay: rhodamine 123 fluorescence quenching, dose response, artefact control for mitochondrial permeability transition pore inhibitor project, biochemical, dry powder samples (AID 720723); conditions: Rhodamine 123 fluorescence quenching counterscreen, cell-free

Compound | IC50
Cc1ccc2nc(N(CCCN(C)C)C(=O)CCc3ccccc3)sc2c1 | 34.1 µM (active)
N=c1sccn1CC(=O)Nc1cccc(Oc2ccccc2)c1 | 54.4 µM (active)
Cc1cc(C)c2nc(N(CCCN(C)C)C(=O)c3ccc(S(=O)(=O)N4CCCCCC4)cc3)sc2c1 | 20.9 µM (active)
C=CCNCCOc1ccc(C(C)(C)c2ccccc2)cc1 | 41.6 µM (active)
COCCCNCCCOc1ccc(Cl)cc1C(C)(C)C | 42.3 µM (active)
COc1ccc(-n2cc(CNC3CCN(C)CC3)c(-c3cccc(F)c3)n2)cc1 | > 100 µM
O=C(CC1NCCc2ccccc21)Nc1ccc(Cl)cc1 (stereo unspecified) | 82.4 µM (active)
CN1CCC[C@@H]1CCO[C@](C)(c1ccccc1)c1ccc(Cl)cc1 | 27.5 µM (active)
N#Cc1c(NCCN)nc(-c2ccco2)c2c1CCCC2 | 82.5 µM (active)
CNCCC=C1c2ccccc2CCc2ccccc21 | > 100 µM
CN(C)CCCN1c2ccccc2Sc2ccc(Cl)cc21 | > 100 µM
COc1cc(CNCCO)cc(Cl)c1OCc1ccccc1Cl | 31.5 µM (active)
CC1CCCN(CCC(=O)c2ccc(Br)cc2)C1 (stereo unspecified) | 85.8 µM (active)
COc1ccc(C)c2sc(N(CCCN(C)C)C(=O)CS(=O)(=O)c3ccc(F)cc3)nc12 | 87.8 µM (active)
Cc1cc(C)c2nc(N(CCCN(C)C)C(=O)C3=COCCO3)sc2c1 | > 101 µM
Cc1ccc2nc(N(CCN(C)C)C(=O)/C=C/c3cccs3)sc2c1 | > 100 µM

From PubChem BioAssay AID720723 (Molecular Libraries Program, Specialized Chemistry Center, …, 2013)
